The supplement of paper PMC10498489
The campaign covered roughly 2,300 compounds. About 330 (14%) showed activity.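 The calls were made as follows: active = median modified Z-score above 1.96; inactive = 1.96 or below.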 The list is a sample of the results.

test system: HepG2 Srxn1-GFP reporter cells (+30 nM CDDO-Me); assay: Srxn1-GFP intensity median modified Z-score relative to plate median; higher = stronger NRF2 / oxidative stress reporter activation, active = hit call of the paper; settings: 10 µM; exposure time: 24h
Method in brief: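 The modified Z-score of GFP intensity was computed per plate, and the median over replicates is reported. HepG2 Srxn1-GFP BAC reporter cells in three replicate plates were treated for 24 h with compound at 10 μM plus an NRF2 activator at 30 nM (≤0.1% DMSO). Per-cell cytoplasmic GFP came from confocal images, excluding those with under 100 cells, and scaling used 1.4826 × median absolute deviation.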

SMILES | Srxn1-GFP intensity median modified Z-score
NS(=O)(=O)c1cc2c(cc1Cl)N=C(CSCc1ccccc1)NS2(=O)=O [euspeclibcmpd35] | -0.327 (inactive)
NNCCc1ccccc1 [euspeclibcmpd231] | 0.202 (inactive)
Cc1onc(-c2ccccc2)c1C(=O)NC1C(=O)N2C1SC(C)(C)C2C(=O)O (configuration not stated) [euspeclibcmpd2397] | -0.382 (inactive)
CCCCc1c(O)n(-c2ccccc2)n(-c2ccccc2)c1=O [euspeclibcmpd235] | 0.115 (inactive)
O=C(O)CCCN1C(=O)c2cccc3cccc(c23)C1=O [euspeclibcmpd1803] | -0.0255 (inactive)
COc1ccc2c(c1)C(=O)/C(=C\c1ccc(OC)c(O)c1)CO2 | 3.46 (active)
S=c1ccss1 [euspeclibcmpd2055] | 7.86 (active)
CC[C@@H](CO)NCCN[C@@H](CC)CO [euspeclibcmpd120] | -0.816 (inactive)
COc1ccc(-c2coc3c4c(c(CC=C(C)C)c(O)c3c2=O)OC(C)(C)C=C4)cc1OC [euspeclibcmpd2204] | -0.479 (inactive)
COC(=O)/C=C/c1cc(OC)c(OC)c(OC)c1 [euspeclibcmpd2136] | 0.7 (inactive)
O=C(O)CC(O)(CC(=O)O)C(=O)O [euspeclibcmpd2464] | -0.363 (inactive)
O=C(O)CCCCC1SCC2NC(=O)NC21 (configuration not stated) [euspeclibcmpd513] | -0.118 (inactive)
CN[C@@H]1[C@H](O)[C@H](NC)[C@H]2O[C@@]3(O)C(=O)C[C@@H](C)O[C@H]3O[C@@H]2[C@H]1O [euspeclibcmpd268] | -0.125 (inactive)
COc1cc(C=CC(=O)O)ccc1O [euspeclibcmpd1346] | -0.142 (inactive)
CC(=O)CC(c1ccc([N+](=O)[O-])cc1)c1c(O)c2ccccc2oc1=O (stereo not drawn) [euspeclibcmpd502] | -0.425 (inactive)
NC1(C(=O)O)CCCC1 [euspeclibcmpd1759] | -0.415 (inactive)
CC(=O)OCC(CCn1cnc2c[nH]c(=N)nc21)COC(C)=O [euspeclibcmpd712] | 0.533 (inactive)
Cc1cc(=O)oc2cc(O)c(O)cc12 [euspeclibcmpd1370] | -0.517 (inactive)
CC/C(=C(\c1ccccc1)c1ccc(OCCN(C)C)cc1)c1ccccc1 [euspeclibcmpd285] | 43.4 (active)
CN(C)[C@@H]1C(O)=C(C(N)=O)C(=O)[C@@]2(O)C(O)c3c(c(O)c4c(Cl)ccc(O)c4c3O)C[C@@H]12 (stereo partly drawn) [euspeclibcmpd85] | -0.132 (inactive)
CC(C)c1c(O)c(-c2cc3c(c(C(C)C)c2O)CCC2C(C)(C)CCC[C@]32C)cc2c1CCC1C(C)(C)CCC[C@]21C (some centres not stated) [euspeclibcmpd1653] | -0.248 (inactive)

SMILES | Srxn1-GFP intensity median modified Z-score
S=c1[nH]c2ccccc2s1 [euspeclibcmpd1954] | -0.455 (inactive)
CC(C)(Sc1cc(C(C)(C)C)c(O)c(C(C)(C)C)c1)Sc1cc(C(C)(C)C)c(O)c(C(C)(C)C)c1 [euspeclibcmpd377] | -0.0593 (inactive)
C[C@]12CCC(=O)CC1=C1C[C@@H]1C1C2CC[C@@]2(C)C1[C@@H]1C[C@@H]1[C@@]21CCC(=O)O1 (some centres not stated) [euspeclibcmpd608] | -0.491 (inactive)
CCCCCC(CC(=O)O)C(=O)O (configuration not stated) [euspeclibcmpd1642] | -0.141 (inactive)
C[n+]1cc2c3c(ccc2c2ccc4cc5c(cc4c21)OCO5)OCO3 [euspeclibcmpd10] | 0.32 (inactive)
COc1cc(OC)c2c(=O)c(-c3ccccc3)c(C)oc2c1OC [euspeclibcmpd2303] | 1.35 (inactive)
Oc1cn2c(n1)Nc1ccc(Cl)c(Cl)c1C2 [euspeclibcmpd824] | -0.784 (inactive)
Cn1c(SC2CCCCC2=O)nnc1-c1cccc(Br)c1 (configuration not stated) | 4.66 (active)
CCOC(=O)C1=CC(OC(CC)CC)[C@H](NC(C)=O)[C@@H](N)C1 (stereo partly drawn) [euspeclibcmpd2394] | -0.535 (inactive)
CC(=O)O[C@@]12CO[C@@H]1C[C@H](O)[C@@]1(C)C(=O)C(=O)C3C(C)[C@@H](OC(=O)[C@@H](O)[C@@H](NC(=O)OC(C)(C)C)c4ccccc4)C[C@@](O)([C@@H](OC(=O)c4ccccc4)C12)C3(C)C (stereo partly drawn) [euspeclibcmpd1130] | 1.49 (inactive)
CCOC(=O)C(CCc1ccccc1)NC(C)C(=O)N1CCCC1C(=O)O (stereo not drawn) [euspeclibcmpd421] | 0.166 (inactive)
CC(=O)OC1C[C@@]2(C)C(C[C@@H](O)C3[C@]2(C)CC[C@H]2[C@H](C)[C@H](O)CC[C@]32C)C1=C(CCC=C(C)C)C(=O)O (some centres not stated) [euspeclibcmpd136] | -0.739 (inactive)
OC[C@@H](O)[C@@H](O)[C@@H](O)[C@H](O)[C@@H](O)CO [euspeclibcmpd1702] | -0.744 (inactive)
CC1C/C=C/C=C/C=C/C=C/C(O[C@@H]2O[C@H](C)[C@@H](O)[C@H](N)[C@@H]2O)CC2OC(O)(CC(O)CC3OC3/C=C/C(=O)O1)CC(O)C2C(=O)O (some centres not stated) [euspeclibcmpd858] | -0.525 (inactive)
NCCOB(c1ccccc1)c1ccccc1 [euspeclibcmpd2465] | 7.48 (active)
CN[C@@H]1[C@@H](O[C@H]2O[C@H](CO)[C@@H](N)[C@H](O)[C@H]2O)O[C@H]2C[C@@H](N)[C@H](O[C@H]3[C@H](O)[C@@H](O)[C@H](N)C[C@@H]3N)O[C@@H]2[C@@H]1O [euspeclibcmpd2180] | -0.708 (inactive)
CN(C)c1ccc(O)c2c1C[C@H]1C[C@H]3C(N(C)C)C(=O)C(C(N)=O)C(=O)[C@@]3(O)C(=O)C1C2=O (stereo partly drawn) [euspeclibcmpd201] | -0.262 (inactive)
COc1ccc2[nH]cc(CCNC(C)=O)c2c1 [euspeclibcmpd1720] | -0.164 (inactive)
O=C1CC(=O)c2c(c(O)c3ccccc3c2O)C1=O [euspeclibcmpd1727] | 8.98 (active)
COCC1(C)NC(=O)N(CCC(=O)Nc2cc(C)on2)C1=O (configuration not stated) | 1.16 (inactive)
COc1cc(NS(C)(=O)=O)ccc1N=c1c2ccccc2[nH]c2ccccc12 [euspeclibcmpd557] | -1.65 (inactive)

SMILES | Srxn1-GFP intensity median modified Z-score
COC(=O)CCC(C)C1CCC2C3CC[C@@H]4C[C@H](O)CC[C@]4(C)C3C[C@H](O)[C@]12C (stereo partly drawn) [euspeclibcmpd1611] | -0.0244 (inactive)
O=C(O)CC(O)(CC(=O)O)C(=O)O [euspeclibcmpd2462] | 0.449 (inactive)
CC12CCC(=O)N1C(C(=O)NCCCNS(C)(=O)=O)CS2 (configuration not stated) | 2.02 (active)
CC(=O)C1CCC2C3=CC=C4CC(=O)CC[C@@]4(C)C3CC[C@]12C (some centres not stated) [euspeclibcmpd815] | 1.45 (inactive)
N=c1[nH]c(N)ccc1N=Nc1ccccc1 [euspeclibcmpd230] | 0.85 (inactive)
O=C1OC(CN2CCOCC2)CN1/N=C/c1ccc([N+](=O)[O-])o1 (configuration not stated) [euspeclibcmpd1273] | 0.605 (inactive)
CCCCc1c(O)n(-c2ccc(O)cc2)n(-c2ccccc2)c1=O [euspeclibcmpd223] | 13.1 (active)
OCCN1CCN(CCCN2c3ccccc3Sc3ccc(Cl)cc32)CC1 [euspeclibcmpd640] | -1.43 (inactive)
CC[C@]1(O)CC2CN(CCc3c([nH]c4ccccc34)[C@@](C(=O)OC)(c3cc4c(cc3OC)N(C=O)[C@H]3[C@@](O)(C(=O)OC)[C@H](OC(C)=O)[C@]5(CC)C=CCN6CC[C@]43[C@@H]65)C2)C1 (some centres not stated) [euspeclibcmpd836] | 27.5 (active)
COC(=O)C(Cc1ccccc1)NC(=O)C(N)CC(=O)O (configuration not stated) [euspeclibcmpd740] | -0.355 (inactive)
Cc1coc2c1C(=O)C(=O)c1c-2ccc2c1CCCC2(C)C [euspeclibcmpd1647] | 2.22 (active)
O=c1c(O)cccc2cc(O)c(O)c(O)c12 [euspeclibcmpd1723] | -0.877 (inactive)
N=c1ccn([C@H]2CC[C@@H](CO)O2)c(=O)[nH]1 [euspeclibcmpd485] | -0.378 (inactive)
COc1ccc2c(c1)O[C@H]1c3ccc(OC)cc3OC[C@@H]21 [euspeclibcmpd1733] | -0.45 (inactive)
Clc1cnc(N/N=C/c2sc(N3CCCCC3)nc2-c2cccs2)c(Cl)c1 | 0.529 (inactive)
C=C1CCC(c2cc(O)oc2O)C(=O)CCC2C1CC2(C)C (configuration not stated) [euspeclibcmpd1822] | -0.357 (inactive)
CC=C(C1=CC(=O)C=CC1=O)c1ccccc1 [euspeclibcmpd1643] | 1.51 (inactive)
CC(C(=O)O)C1CCC2C3CC=C4CC(O)CCC4(C)C3CCC12C (configuration not stated) [euspeclibcmpd1985] | 0.801 (inactive)
CCCCOc1cc(C(=O)OCCN(CC)CC)ccc1N [euspeclibcmpd809] | 16.2 (active)
COc1cc2c(cc1OC)C1C(=O)c3c(O)cc4c(c3OC1CO2)C=CC(C)(C)O4 (configuration not stated) [euspeclibcmpd1478] | 1.56 (inactive)
